NTMT1 inh: blocks human N-terminal methyltransferase 1 activity; Q9BV86; NTMT1 MTase-Glo SAH luminescence, purified enzyme; Potency, µM (highest dose often 114 µM), without a hit: at the highest dose activity change, negative = inhibition, most hits filed as inhibitors; 59,000 compounds, 2.5% hits; AID 1645870;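 further: plate controls were DMSO vehicle for no effect and no enzyme for full effect; nearly all actives have a fitted effect of over 65% in size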
Target sequence (Q9BV86 whole entry, looked up): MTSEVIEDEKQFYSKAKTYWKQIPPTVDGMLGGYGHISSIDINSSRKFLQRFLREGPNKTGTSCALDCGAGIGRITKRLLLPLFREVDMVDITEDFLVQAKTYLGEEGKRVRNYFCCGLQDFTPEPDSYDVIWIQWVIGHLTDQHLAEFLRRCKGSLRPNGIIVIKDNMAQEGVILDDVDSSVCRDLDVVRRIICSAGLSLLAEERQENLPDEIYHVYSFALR
OvCa metastasis: ovarian cancer metastasis inhibition, 3D TME model | SKOV3ip1-GFP adhesion/invasion on 3D omental model, fluorescence | Potency, µM (titrated, usually from 45.8 µM), inactives show top-dose activity change, negative = inhibition, most hits filed as inhibitors | 46,000 compounds, 0.1% hits;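 further: plate controls were DMSO wells for no effect and tomatine positive control wells for full effect; nearly all actives have a fitted effect of over 65% in size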
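A 3D layer of primary human omental fibroblasts, mesothelial cells, fibronectin and collagen I, grown 48 hr, received SKOV3ip1-GFP cells in serum-free medium plus compounds at 0.36-46 umol/L. After 2 hr RT and 16 hr 37 C, fixed adherent GFP cells were counted; normalized to DMSO and tomatine.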
p53null 32C kill: selectivity test: cytotoxicity in p53 null cells, permissive temperature | H1299-neo p53 null cells, ATP luminescence, 24 h, 32C | Potency, µM (series often up to 46.1 µM), for inactives: at the top dose activity change, negative = cytotoxicity, usual class: cytotoxic | 55,000 compounds, 0.62% hits;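 further: 0% = DMSO only and -100% = full killing by 100 µM tamoxifen; nearly all actives have a fitted effect of over 55% in size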
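We seeded p53-null H1299-neo cells, incubated them overnight at 37C, and added compounds across a range up to 46 uM. After 24 hours at 32C, ATP reagent was applied for 20 min at room temperature and luminescence recorded.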
p53null 39C tox: p53 null cell cytotoxicity, nonpermissive temperature | AID 904 | Potency, µM (top dose mostly 46.1 µM), for the others: at the highest dose activity, negative = cell killing, most hits filed as cytotoxic | 55,000 compounds, 0.97% hits | H1299 p53-null (neo) cells, 39C, ATPlite viability, 24 h;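 further: 0% = DMSO only and -100% = full killing by 100 µM tamoxifen; nearly all actives have a fitted effect of over 50% in size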
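Luminescent ATP signal reported cell survival after H1299 lines (neo, p53 null; or p53 A138V) received up to 46 uM compound and 24 hr incubation at 39C.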
Active calls of the source: *; i = inactive; ? = inconclusive; nt = not tested or not shown; ! = not confirmed by another sample; [ ] = remark or other dose. This is one part of a sample in which hits are shown more often than they occur. The call rests on the fitted dose curve; in most records, active means well fitted curve in the direction sought with a large enough effect; inconclusive means small, poorly fitted or top-dose-only effect, or another doubt; inactive means no such curve, though single readings can be large; an effect the other way counts as inactive or inconclusive. Potency means the concentration at half of the fitted maximal effect.

SMILES | NTMT1 inh | OvCa metastasis | p53null 32C kill | p53null 39C tox
Cc1ccc(-c2nn3c(C)nnc3s2)cc1NCc1ccc(-c2cccc(Cl)c2)o1 | 9% | nt | nt | nt
COc1cc2ncnc(Nc3cccc(O)c3)c2cc1OC | -10%[57.5 µM] | nt | nt | nt
CCNC(=O)C1CCN(C(=O)C(C)(C)NC(=O)Nc2ccccc2Cl)CC1 | -2%[57.5 µM] | nt | nt | nt
CC[N+](CC)(CC)CCOc1cccc(OCC[N+](CC)(CC)CC)c1OCC[N+](CC)(CC)CC | 8.9µM*! | 21% | nt | nt
O=C(Nc1ccc(N2CCOCC2)c(C(=O)O)c1)c1ccc(Br)cc1 | 89µM* | -14% | -9% | -2%
Cn1ccnc1CCOC(c1cc2nccc(C(=O)O)c2[nH]1)c1ccccc1Cl (stereo not drawn) | 17%[57.5 µM] | nt | nt | nt
Cc1ccc2oc(NC3=NC(c4[nH]ncc4Cl)C4=C(CCCC4=O)N3)nc2c1 (stereo not drawn) | -3% | nt | nt | nt
O=C(Cc1ccccc1)Nc1sc2c(c1C(=O)Nc1ccccc1Cl)CCCC2 | 89µM* | -32% | 8% | -8%
O=S(=O)(c1cccc(Cl)c1)n1c(/C=C/c2ccccc2Cl)nc2ccccc21 | 6.3µM* | -14% | 1.3µM* | 2.8µM*
N[C@H]1Cc2ccccc2N(O)C1=O | -30%[57.5 µM] | nt | nt | nt
CC(C)(C)OC(=O)N1CCN(c2ccc(NCc3ccc(-c4ccccc4F)o3)cc2)CC1 | -5% | nt | nt | nt
CS(=O)(=O)Nc1ccc(-c2nc(NCc3ccc(-c4ccnc(C(F)(F)F)c4)cc3)c3ccccc3n2)cc1 | 7% | nt | nt | nt
COc1cc2c(=O)n(CCc3ccccc3)c(=O)n(CC(=O)Nc3ccccc3)c2cc1OC | 79µM* | ? | -22% | -21%
COc1ccc(N2CCN(CCCNC(=O)c3ccc4nc(N5CCCCC5)sc4c3)CC2)cc1 | 22µM* | i | -10% | -23%
CC[N+](CC)(CC)CCOc1ccc(/C=C/c2ccccc2)cc1 | 28µM* | nt | nt | nt
O=C(O)c1ccc(O)c2ncc(N3CCCN(CCCc4ccncc4)CC3)cc12 | 3% | nt | nt | nt
Cc1ccc2nc(-c3ccc(O)cc3)c(Nc3ccc(Cl)cc3)n2c1 | ? | -8% | 28% | ?
CC(C)NC(=O)c1cc2c(s1)CCCC2 | nt | nt | ? | 10µM*
Cc1ccc(C(=O)Nc2ccccc2C(=O)O)cc1S(=O)(=O)N1CCCCCC1 | -8% | 2% | 5µM* | 10µM*
COc1cc2c(NC3CCN(C)CC3)nc(N3CCCN(C)CC3)nc2cc1OCCCN(C)C | -18% | nt | nt | nt
CN1CCC(c2c(O)cc(O)c3c(=O)cc(-c4ccccc4Cl)oc23)C1CO (stereo not drawn) | 50µM* | nt | nt | nt
C=CCSc1nc2ccccc2n1S(=O)(=O)c1ccc(C)cc1 | nt | nt | 5% | 3%
CC(C)Oc1ccc(C(=O)Nc2ccc(-c3nc4ccccc4[nH]3)cc2)cc1 | -4%[57.5 µM] | nt | nt | nt
C[C@@H]1O[C@@H](O[C@H]2[C@H](O)[C@@H](O[C@@H]3O[C@H](CO)[C@H](O)[C@H](O)[C@H]3O)[C@H](O[C@H]3CC[C@@]4(C)C(CC[C@]5(C)C4CC=C4[C@@H]6CC(C)(C)CC[C@]6(C(=O)O[C@@H]6O[C@H](CO)[C@@H](O)[C@H](O)[C@H]6O)CC[C@]45C)C3(C)C)O[C@@H]2C(=O)O)[C@H](O)[C@H](O)[C@H]1O (stereo partly drawn) | 13%[12.6 µM] | nt | nt | nt
COc1cc(C(=O)NC2CCN(C)CC2)c(F)cc1Nc1ncc2c(n1)N(C1CCCC1)CC(F)(F)C(=O)N2C | 28µM* | nt | nt | nt
SMILES | NTMT1 inh | OvCa metastasis | p53null 32C kill | p53null 39C tox
CN1CCC(Nc2ncc3ncnc(Nc4ccc(F)c(Cl)c4)c3n2)CC1 | 45µM* | nt | nt | nt
CC(C)(C)NC(=O)N1CCC(C(=O)Nc2ccc([S+](=O)([O-])Nc3nccs3)cc2)CC1 | 7% | nt | nt | nt
COc1ccc(N2CCN(C(=O)C3CCN(Cc4nc(-c5ccc(Cl)cc5)oc4C)CC3)CC2)cc1 | 89µM* | 25% | -4% | -23%
Cc1nc(Nc2ncc(C(=O)Nc3c(C)cccc3Cl)s2)cc(N2CCN(CCO)CC2)n1 | 22µM*! | ? | nt | nt
C/C(=N\NC(=O)c1cccc(S(=O)(=O)N2CCOCC2)c1)c1cc(Cl)ccc1O | 14% | nt | nt | nt
COc1ccc(-c2cc(C(F)(F)F)nc(SCCC(=O)Nc3cc(C)ccc3O)n2)cc1 | -12% | -4% | -2% | 11µM*
O=C(c1ccccc1F)N1c2nc(-c3ccco3)nn2C2(CCCCC2)[C@@H]2CCCC[C@@H]21 | 50µM* | i | -1% | 10%
O=C1NS(=O)(=O)C(c2ccccc2)C1c1ccccc1 (stereo not drawn) | 11% | nt | nt | nt
CN1CCC(c2c(O)cc(O)c3c(=O)cc(-c4ccccc4Cl)oc23)C(O)C1 (stereo not drawn) | 35µM* | nt | nt | nt
COc1cc(C(=O)N2CCC(N3CCN(C)CC3)CC2)ccc1Nc1ncc2c(n1)N(C)c1ccccc1C(=O)N2C | -14% | 11% | nt | nt
COCCNC(=O)CSc1nnc(NC(=O)Nc2ccc(C)cc2)s1 | -3% | -2% | 13µM* | 3%
Cc1cc(NS(=O)(=O)c2ccc(N(C)C(=O)Cc3ccc(Cl)c(Cl)c3)cc2)no1 | -8% | nt | nt | nt
Cc1ccc(Cl)cc1NC(=O)C1CCN(c2nnc(C)c3c(C)n(-c4ccccc4)nc23)CC1 | -28% | i | ? | 13µM*
CCOC(=O)C1CCN(S(=O)(=O)c2cc(-c3cc(C)no3)ccc2OC)CC1 | 89µM* | i | -1% | -14%
CCNC(=S)N1CCN(c2ccccn2)CC1 | nt | nt | nt | 17%
Cc1cc(C)c2c(N)c(C(=O)Nc3ncc(C)s3)sc2n1 | nt | nt | 0.89µM* | 1µM*
